Laboratory results from PubChem BioAssay (EPA / NIEHS).
Inconclusive results are not listed. Calls of active or inactive are those of the source. How the source made its calls, unless noted: active means hit-call score of the fitted dose curve at least 0.9, where 1 is the maximum; inactive means score below 0.9.

Experiments:
[1] = UKN5_HCS_SBAD2_cell_viability: Viability Assessment in the University of Konstanz (UKN) Leist Lab Neurite Outgrowth Assay in human iPSC-derived immature Dorsal Root Ganglia Neurons (UKN5) (AID 2284056)
How it was run: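 iPSC-derived immature peripheral neurons (SBAD2) seeded on Matrigel with CHIR99021, SU5402 and DAPT, dosed 1 h later for 24 h. Viability from Hoechst H-33342 and calcein-AM live staining, high-content imaging; bidirectional fit versus DMSO.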

[2] = UKN5_HCS_SBAD2_neurite_outgrowth: University of Konstanz (UKN) Leist Lab Neurite Outgrowth Assay in human iPSC-derived immature Dorsal Root Ganglia Neurons (UKN5) (AID 2284070); conditions: actives raise or lower the signal
How it was run: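 Neurite outgrowth is quantified as calcein-AM-labelled neurite area in human iPSC-derived peripheral neurons treated for 24 h, starting 1 h after plating in medium with CHIR99021 (1.5 uM), SU5402 (5 uM) and DAPT (5 uM).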

[3] = UKN2_HCS_IMR90_neural_migration: University of Konstanz (UKN) Leist Lab Neural Crest Cell Migration Assay in human induced IMR90 Pluripotent Stem Cells (UKN2) (AID 2284204); conditions: actives raise or lower the signal
How it was run: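 Using a 96-well stopper format with PLO/laminin/fibronectin coating, neural crest cells from iPSC migrate in cytokine-supplemented N2-S medium; after 24 h, chemicals are applied for a further 24 h, then cells are imaged after dye staining.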

[4] = UKN4_HCS_LUHMES_neurite_outgrowth: University of Konstanz (UKN) Leist Lab Neurite Outgrowth Assay in human LUHMES cells (UKN4) (AID 2284206); conditions: actives raise or lower the signal
How it was run: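 Neurite area in dopaminergic-model LUHMES neurons is measured by high-content imaging of calcein-AM after 24 h treatment starting shortly after day-2 replating; Hoechst staining tracks viability.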

[5] = IUF_NPC1b_proliferation_BrdU_72hr: Leibniz Research Institute for Environmental Medicine (IUF) 72-hour Neural Progenitor Cell Bromodeoxyuridine (BrdU) Proliferation Assay (NPC1b) (AID 2284207)
How it was run: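 Neural progenitor spheres of human fetal origin are treated for three days; BrdU added for the last 16 h is quantified by luminescence ELISA, with DMSO as baseline and EGF/FGF omission as positive control.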

[6] = IUF_NPC1_viability_72hr: Viability Assessment at 72 hours in the Leibniz Research Institute for Environmental Medicine (IUF) Neural Progenitor Cell Proliferation Assay (NPC1) (AID 2284209)
How it was run: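 Three-day continuous exposure of human neural progenitor spheres under EGF/FGF-driven proliferation; cell viability scored by alamar blue signal versus DMSO.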

[7] = UKN4_HCS_LUHMES_cell_viability: Viability Assessment in the University of Konstanz (UKN) Leist Lab Neurite Outgrowth Assay in human LUHMES cells (UKN4) (AID 2284232)
How it was run: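 Measured in replated, 2-day-differentiated LUHMES cells treated 24 h; stained 30 min with H-33342 and calcein-AM before high-content imaging.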

[8] = UKN2_HCS_IMR90_cell_viability: Viability Assessment in the University of Konstanz (UKN) Leist Lab Neural Crest Cell Migration Assay in human induced IMR90 Pluripotent Stem Cells (UKN2) (AID 2284233);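 further: viability of neural crest cells differentiated from IMR90 iPSC measured by calcein-AM fluorescence imaging; cells exposed to compound for 24 h after a 24 h migration phase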
How it was run: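 cMINC format, iPSC-derived neural crest (IMR90); 24 h migration (EGF/FGF, N2-S), then 24 h toxicant. Calcein-AM/H-33342 stain 30 min; fluorescence intensity by HCS; DMSO-normalised, bidirectional fitting.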

[9] = IUF_NPC2c_oligodendrocyte_migration_120hr: Leibniz Research Institute for Environmental Medicine (IUF) 120-hour Neural Progenitor Cell Migration Assay for Oligodendrocyte Migration (NPC2c) (AID 2284297);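 further: O4-positive oligodendrocyte migration distance divided by radial glia migration distance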
How it was run: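 Primary hNPC spheres migrating on extracellular matrix, exposed five days to a 7-point dilution series with solvent control. Oligodendrocyte migration was scored by high-content imaging of O4 immunostaining and expressed relative to radial glia distance.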

[10] = IUF_NPC2a_radial_glia_migration_120hr: Leibniz Research Institute for Environmental Medicine (IUF) 120-hour Neural Progenitor Cell Migration Assay for Radial Glia Migration (NPC2a) (AID 2284298)
How it was run: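 In this multiplexed test, fetal hNPC spheres migrate radially on poly-D-lysine/laminin in N2 medium (37C, 5% CO2, pH 7.2-7.6) under continuous compound exposure over five days. Migration is scored at 120 h from automated Hoechst nuclear imaging.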

[11] = IUF_NPC2a_radial_glia_migration_72hr: Leibniz Research Institute for Environmental Medicine (IUF) 72-hour Neural Progenitor Cell Migration Assay for Radial Glia Migration (NPC2a) (AID 2284299)
How it was run: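 Spheres of human primary neural progenitors migrate on poly-D-lysine/laminin under compound exposure at 37C, 5% CO2. The 72 h radial glia migration distance comes from brightfield images, measured manually.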

[12] = IUF_NPC2b_neuronal_migration_120hr: Leibniz Research Institute for Environmental Medicine (IUF) 120-hour Neural Progenitor Cell Migration Assay for Neuron Migration (NPC2b) (AID 2284300)
How it was run: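 Neurons identified by TUBB3 immunostaining and Hoechst nuclei; migration distance measured automatically on fixed wells at 120 h, normalized to glia migration. Exposure spanned five days of differentiation in N2 medium, seven test concentrations.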

[13] = IUF_NPC3_neuronal_differentiation_120hr: Leibniz Research Institute for Environmental Medicine (IUF) 120-hour Neuronal Differentiation Assay (NPC3) (AID 2284301)
How it was run: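 Neuronal differentiation of primary human neural progenitors measured by high-content imaging: percent TUBB3+ of Hoechst+ nuclei within migrated area at 120 h, seven-point serial dilution plus solvent control, gain or loss relative to DMSO.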

[14] = IUF_NPC4_neurite_length_120hr: Leibniz Research Institute for Environmental Medicine (IUF) 120-hour Neuronal Morphology Assay for Neurite Length (NPC4) (AID 2284302)
How it was run: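 Neurons from differentiating human fetal neural progenitor spheres are scored for average neurite length after five days of compound exposure. Fitting uses DMSO as negative control.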

[15] = IUF_NPC5_oligodendrocyte_differentiation_120hr: Leibniz Research Institute for Environmental Medicine (IUF) 120-hour Oligodendrocyte Differentiation Assay (NPC5) (AID 2284304; active means hit-call score of the fitted dose curve at least 0.9, where 1 is the maximum;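 further: primary human fetal neural progenitor spheres plated to migrate and differentiate; share of O4-positive cells among Hoechst nuclei found by CNN image analysis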)
How it was run: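 Human primary NPC neurospheres migrating and differentiating on laminin for 120 h under continuous compound exposure (serial dilution, solvent control). Endpoint: percent O4+ oligodendrocytes among Hoechst nuclei, detected by CNN image analysis, with DMSO as negative control.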

[16] = IUF_NPC4_neurite_area_120hr: Leibniz Research Institute for Environmental Medicine (IUF) 120-hour Neuronal Morphology Assay for Neurite Area (NPC4) (AID 2284305; active means hit-call score of the fitted dose curve at least 0.9, where 1 is the maximum)
How it was run: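 Endpoint at 120 h: automated imaging of TUBB3/Hoechst-stained differentiating human neural progenitor spheres, neurite area per neuron from skeletonization. DMSO solvent control, not above 0.1%, set the baseline; medium was half-replaced on day 3.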

[17] = IUF_NPC2-5_cell_number_120hr: Cell Number Assessment at 120 hours in the Leibniz Research Institute for Environmental Medicine (IUF) Neural Progenitor Cell Migration and Differentiation Assay (NPC2-5) (AID 2284308);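 further: count of Hoechst-stained nuclei in migration zone around plated human neural progenitor spheres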
How it was run: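 Cell number is taken as all Hoechst-positive nuclei detected in the area into which cells migrate out of the sphere, scored at 120 h and referenced to DMSO solvent control, which was kept at no more than 0.1%.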

[18] = IUF_NPC2-5_viability_120hr: Viability Assessment at 120 hours in the Leibniz Research Institute for Environmental Medicine (IUF) Neural Progenitor Cell Migration and Differentiation Assay (NPC2-5) (AID 2284312)
How it was run: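 Human fetal (GW 16-19) neural progenitor spheres of 0.3 mm were plated on poly-D-lysine/laminin in N2 differentiation medium and exposed from day 0 for 120 h, with half-medium refresh at day 3. Viability was read as alamar blue resazurin-to-resorufin fluorescence against DMSO.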

Measured: AC50

CC(=O)OC/N=[N+](\C)[O-]
active: [2] 613 µM | [4] 721 µM | [5] 371 µM | [6] 1150 µM
inactive: [1] | [3] | [7] | [8] | [9] | [10] | [11] | [12] | [13] | [14] | [15] | [16] | [17] | [18]
